Screening results: PubChem BioAssay, National Center for Advancing Translational Sciences (NCATS)
The list is not random: actives were taken first. Their share in the collection is about 0.93%.
CtBP-E1A inh: CtBP/E1A binding inhibition. AlphaScreen GST-E1A/His-CtBP binding, 1536-well; stronger effect = lower value. activity change, % (no concentration beside the values). 0.49% of 340,000 active. AID 651724
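Steps: dispense buffer (Tris pH 8.0, NaCl 300 mM, TCEP 1 mM, BSA, Tween 20); add 5X protein mix (GST-E1A, His-CtBP, 125 nM each); pin 23 nL compound; 2 h at 37 °C, dark; add 5X beads (50 ug/mL); 1 h; read.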
MBNL1-CUG inh: blocks human MBNL1 binding to CUG repeat RNA. Q9NR56. TR-FRET MBNL1-His/biotin-(CUG)12 binding, 665/545 ratio. Potency, µM (top dose mostly 57.5 µM), inactives show at the top dose activity change, negative = inhibition, most hits filed as inhibitors. 0.036% of 280,000 active; active = well fitted inhibition curve with a large enough effect in the signal ratio, with a control signal flat, not every such curve was filed as active; inconclusive = small, poorly fitted or top-dose-only effect, or effect the other way, or a change in a side signal; inactive = no such curve, though single readings can be large or run the other way; the % refers to the signal ratio; note: potency is the fitted concentration of half-maximal effect
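TR-FRET between His-tagged MBNL1 and biotin-(CUG)12 RNA, detected with Tb anti-His antibody (0.055 ng/ul) and streptavidin-XL665 (5 nM), 60 min at room temperature. Compounds titrated 92 nM to 58 uM; 665/545 nm ratio normalized to buffer and complex controls.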
PKM2 act: activators of human pyruvate kinase M2; P14618; purified PKM2, Kinase-Glo ATP luminescence, activation; response scale: 0% is enzyme alone, no compound; Potency, µM (top dose mostly 57.5 µM), for the others: top-dose activation, usual class: activators; 0.34% of 260,000 active; AID 1631; active = well fitted activation curve with a large enough effect; inconclusive = small, poorly fitted or top-dose-only effect; inactive = no such curve, though single readings can be large or run the other way; note: potency is the fitted concentration of half-maximal effect; nearly all actives have a fitted effect of over 55% in size
Target sequence (P14618 whole entry, looked up): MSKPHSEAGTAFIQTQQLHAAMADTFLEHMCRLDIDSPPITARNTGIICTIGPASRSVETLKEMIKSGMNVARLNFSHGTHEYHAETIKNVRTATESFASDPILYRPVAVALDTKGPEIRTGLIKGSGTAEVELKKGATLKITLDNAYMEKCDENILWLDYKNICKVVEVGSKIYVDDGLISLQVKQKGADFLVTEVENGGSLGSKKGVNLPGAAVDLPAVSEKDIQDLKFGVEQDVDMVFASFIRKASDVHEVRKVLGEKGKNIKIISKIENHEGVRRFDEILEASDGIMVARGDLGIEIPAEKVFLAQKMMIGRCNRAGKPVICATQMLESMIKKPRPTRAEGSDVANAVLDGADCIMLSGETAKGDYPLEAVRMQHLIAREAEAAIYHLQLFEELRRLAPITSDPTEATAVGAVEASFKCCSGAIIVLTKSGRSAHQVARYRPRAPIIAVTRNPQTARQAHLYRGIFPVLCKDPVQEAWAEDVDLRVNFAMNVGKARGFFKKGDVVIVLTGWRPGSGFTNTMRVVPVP
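Purified hPK-M2 (>95% pure) converted ADP (0.1 mM final) to ATP with 0.5 mM PEP in 50 mM imidazole pH7.2, KCl, MgCl2, Tween 20, BSA; 1 h at room temperature. ATP detected by Kinase-Glo luminescence.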
Six1-Eya2 inh: inhibitors of human Six1/Eya2 interaction; Q15475+O00167; AlphaScreen GST-Six1/His-Eya2 binding, biochemical; stronger effect = lower value; activity change, % (concentration not given with the values); 0.56% of 360,000 active; AID 651725
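Compounds are tested against tagged Six1 and Eya2 proteins bridged by glutathione donor and nickel acceptor beads; after a one-hour incubation at 37 °C without light, AlphaScreen emission is recorded.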
Active calls of the source: *; ? = inconclusive; nt = no result given; [ ] = another dose, or the depositor's remark. Cut-off read from the data, not from the text of the source, unless noted: active = activity change below about -65%; inconclusive = mostly about -30% to -63%; inactive = weaker than that. % is set by controls: 0 for no effect and ±100 for the full control effect.

SMILES	CtBP-E1A inh	MBNL1-CUG inh	PKM2 act	Six1-Eya2 inh
S=C(c1ccc(-c2ccc(Cl)cc2Cl)o1)N1CCCCC1	-28.7	0.7%	6.1%	?
O=[N+]([O-])c1ccccc1S(=O)(=O)NCC1CCC(CNCC2CCc3ccccc3C2)CC1 (configuration not stated)	nt	nt	-2.4%	nt
CCOC(=O)c1ccc(NC(=O)CC2S/C(=N/N=C3/NC(=O)CS3)NC2=O)cc1 (configuration not stated)	?	4.0%	-1.8%	?
COc1ccc([C@]23Cc4ccccc4C(O2)C2=C(CC(C)(C)CC2=O)O3)cc1	nt	10.6%[11.5 µM]	?	nt
O=C(O)c1ccc(C2CCCCC2)cn1	-84.6*	-3.3%	-14.5%	-90.0*
COc1ccccc1N1CCN(C(=O)c2ccc3c(=O)n(Cc4ccco4)c(=S)[nH]c3c2)CC1	-7.9	-6.3%	1.12µM*	-12.1
O=C1NC(=O)c2cc(Br)cc3cccc1c23	nt	?	5.1%	-0.4
Nc1ccc(S(=O)(=O)Nc2nccc(/C=C/c3ccc(Cl)cc3)n2)cc1	-76.0*	2.8%	-0.6%	?
Clc1ccccc1Cn1nnc2c(N3CCCC3)ncnc21	0.2	3.3%	15.8µM*	-0.1
O=C(N/N=C\c1ccc([N+](=O)[O-])o1)c1cncc(Br)c1	?	?	-4.0%	?
O=C(CNC(=O)c1cccc(F)c1)N/N=C/c1cc(Br)ccc1OC(=O)/C=C/c1ccco1	-88.0*	nt	14.0%	-88.4*
COc1ccccc1S(=O)(=O)N1CCN(S(=O)(=O)c2ccccc2C#N)CC1	17.3	2.3%	2µM*	4.2
O=C(O)CCCCCN1C(=O)/C(=C\c2ccc(-c3ccc(Cl)cc3)o2)SC1=S	3.6	3.9%	31.6µM*	-6.9
O=C(N/N=C/c1cc2c3c(c1O)CCCN3CCC2)c1ccccc1O	-66.1*	?	4.9%	-90.2*
Cn1c(OCc2cccnc2)nc2c1c(=O)n(Cc1ccc(Cl)cc1)c(=O)n2C	-11.0	nt	nt	-5.1
C/C(=N\NC(=O)c1cc(-c2cccnc2)nc2ccccc12)c1ccc(O)cc1O	-1.8	nt	-3.2%	-73.8*
C=CC(=O)N1CCCC(Nc2nc(Nc3ccc(N(C)C(=O)CC)cc3C)nc3nc[nH]c23)C1 (configuration not stated)	?	nt	nt	-66.6*
Cc1noc(C)c1Cn1c(C)c(C(=O)NCc2ccc3c(c2)OCCO3)sc1=O	-1.3	nt	nt	-6.4
Cc1nn(-c2ccccc2)c(N2CCCC2)c1/C=N/NC(=O)c1ccccc1O	?	-9.4%	11.8%	?
CCc1cccc2c(-c3ccccc3)c3c(nc12)OCC3	nt	nt	-1.2%	nt
CCn1c(C)cc(/C=C2/NC(=O)N(Cc3ccccc3F)C2=O)c1C	-16.1	41.1%	7.3%	-12.8
Cc1c(C)c2cccnc2c2ncccc12	-95.4*	nt	nt	-92.5*
N#CCc1ccc(NS(=O)(=O)c2cccs2)cc1	-3.2	-11.8%	17.8µM*	3.9
CC(=O)NC(c1ccco1)c1ccc2cccnc2c1O (configuration not stated)	-96.8*	11.9%	3.7%	-92.6*
COc1cc2c(cc1OC)-c1c(OC)c(OC)cc3ccnc(c13)C2=O	-71.3*	?	2.5%	?
SMILES	CtBP-E1A inh	MBNL1-CUG inh	PKM2 act	Six1-Eya2 inh
Oc1ccc(NC(=S)N=Nc2c(O)[nH]c3ccccc23)cc1	-72.3*	?	16.6%	-71.4*
CCCC(NC(=O)CCc1c(C)c2cc3c(-c4ccccc4)coc3cc2oc1=O)C(=O)O (configuration not stated)	-67.8*	-2.4%	nt	-17.1
COc1ccc(C2=Nn3c(nnc3-c3ccccn3)SC2)cc1	?	6.7%	17.8%	-67.1*
Cc1ccc(S(=O)(=O)N2C[C@@H](C)[C@]3(C2)[C@H](O)[C@H](OC(=O)Nc2cccs2)C[C@H]2C(=O)N(c4ccccc4)C(=O)[C@H]23)cc1	-2.6	nt	nt	-6.4
CCCCCC/C=N/Nc1nnc(Cc2ccc(OC)c(OC)c2)c(=O)[nH]1	?	1.0%	nt	-73.9*
CCC(=O)NC(c1ccc(C)cc1)c1ccc2cccnc2c1O (configuration not stated)	-89.9*	30.5%	0.0%	-88.7*
CCS(=O)(=O)Nc1ccc(C2=NN(C(=O)c3ccco3)C(c3ccc(C)cc3)C2)cc1 (configuration not stated)	-5.9	?	7.94µM*	-8.1
O=[N+]([O-])c1ccc(C=NN2CCOCC2)s1	-2.9	nt	nt	-27.6
Cc1ccc(OCc2nc3ccccc3n2C(C)C(=O)Nc2c(C)cccc2C)cc1 (configuration not stated)	-1.6	nt	nt	-9.6
Cc1nn(C)c(Sc2ccccc2N)c1[N+](=O)[O-]	nt	20.5%	11.2µM*	0.7
OCCN(Cc1ccccc1)Cc1ncccc1O	-11.8	nt	nt	-15.5
CC(=O)NC(c1ccc(N(C)C)cc1)c1cc(Cl)c2cccnc2c1O (configuration not stated)	?	nt	nt	-80.7*
S=C(c1ccc(-c2ccc(Br)cc2)o1)N1CCOCC1	?	19.1%	12.6µM*	?
O=C(CSc1n[nH]c(-c2ccccn2)n1)Nc1ccccc1	-101.0*	0.9%	34.2%	-95.0*
CCCC(=O)NC(c1ccc(C(C)C)cc1)c1ccc2cccnc2c1O (configuration not stated)	-65.1*	14.1%	-2.1%	?
Cc1ccc(NC2CCCN(C(=O)CCC3=NNC(=O)CC3)C2)cc1C (configuration not stated)	0.0	-7.9%	-3.2%	9.0
O=c1[nH]c(=O)c2nc3c4ccccc4c4ccccc4c3nc2[nH]1	nt	49.1%	11.2µM*	?
Cc1ccc(S(=O)(=O)N2CCN(C(=O)CC(C)C)CC2)cc1	-6.8	6.6%	-8.6%	-17.3
CC#CCN1c2ccccc2[C@]23C[C@@H](C(=O)OC)N(S(=O)(=O)c4ccc5c(c4)OCCN5C)C2=NC(C(=O)OC)=C(C(=O)OC)[C@H]13	nt	nt	-2.2%[11.5 µM]	nt
CNc1c([N+](=O)[O-])cnn1-c1ccc(Cl)cc1Cl	-0.2	10.8%	11.2µM*	1.3
O=[N+]([O-])c1cc(Cl)c2cccnc2c1O	-91.5*	?	?	-81.3*
CC(=NNC(=S)Nc1cccc(Cl)c1)c1ccccn1	-95.7*	nt	nt	-90.8*
COc1ccccc1N1CCN(C(=O)c2ccc(NS(=O)(=O)c3ccc(C)cc3)cc2)CC1	1.3	-10.6%	8.91µM*	2.4
CNc1c([N+](=O)[O-])cnn1-c1ccccc1Cl	1.3	17.9%	?	3.7
C[C@@H](CO)NC(=O)c1[nH]cnc1C(=O)Nc1ccc(CNC(=O)OC(C)(C)C)cc1	-11.3	nt	nt	-1.3
CCCC(=O)NC(c1ccc(OC)c(OC)c1)c1cc(Cl)c2cccnc2c1O (configuration not stated)	-79.2*	7.1%	-1.5%	-72.3*
O=C(O)c1ccc(NS(=O)(=O)c2ccsc2C(=O)O)cc1	nt	nt	-6.2%	nt
Cc1oc2c(C)c3oc(=O)c(CCC(=O)O)c(C)c3cc2c1-c1ccccc1	nt	20.2%	nt	-29.2
Cc1ccc(Cn2ncc3c(N4CCCC4)ncnc32)cc1	-2.1	-2.8%	12.6µM*	-3.2
